Test results published in PubChem BioAssay (EPA / NIEHS).
Results filed as inconclusive are left out. Activity calls are given as the source filed them. The calls were made as follows, unless noted: active = hit-call score of the fitted dose curve at least 0.9, where 1 is the maximum; inconclusive = response in the unintended direction; inactive = score below 0.9.

Experiments:
[1] = target: Oxysterols receptor LXR-alpha (Homo sapiens) (UniProt Q13133); experiment: ATG_LXRa_TRANS: Attagene TRANS-FACTORIAL HepG2 Assay for human Liver X Receptor alpha (LXRa) (AID 2282980); conditions: HepG2 Attagene TRANS reporter, LXRa transactivation
In short: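 HepG2 cells were transiently transfected with multiplexed reporter units driven by chimeric LXRa–GAL4 fusion proteins, then dosed for 24 h. Reporter mRNA was quantified by RT-PCR, fluorescent labelling and capillary electrophoresis; gain of signal fitted against DMSO baseline.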

[2] = target: Transcriptional activator Myb (Homo sapiens) (UniProt P10242); experiment: ATG_Myb_CIS: Attagene CIS-FACTORIAL HepG2 Assay for human Myeloblastosis (Myb) Proto-Oncogene Transcription Factor (AID 2282986; active = hit-call score of the fitted dose curve at least 0.9, where 1 is the maximum; inactive = score below 0.9); conditions: HepG2 Attagene CIS-FACTORIAL Myb reporter transcription; actives raise or lower the signal
In short: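 After 24 h of compound dosing, total RNA from transfected HepG2 cells is reverse-transcribed and the reporter sequences amplified, labeled and separated by capillary electrophoresis. Values come from bidirectional fitting against DMSO.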

[3] = target: Nuclear respiratory factor 1 (Homo sapiens) (UniProt Q16656); experiment: ATG_NRF1_CIS: Attagene CIS-FACTORIAL HepG2 Assay for human Nuclear Respiratory Factor 1 (NRF1) Orphan Gene (AID 2282987; active = hit-call score of the fitted dose curve at least 0.9, where 1 is the maximum; inactive = score below 0.9); conditions: HepG2 NRF1 cis-element reporter, Attagene multiplex; actives raise or lower the signal
In short: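 Measured: fluorescent reporter-specific RT-PCR products from transfected HepG2 cells, separated by capillary electrophoresis. Exposure lasted 24 h. Analysis used bidirectional curve fitting with DMSO as negative control.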

[4] = target: Nuclear receptor subfamily 4 group A member 2 (Homo sapiens) (UniProt P43354); experiment: ATG_NURR1_TRANS: Attagene TRANS-FACTORIAL HepG2 Assay for human Nuclear Receptor Related Protein 1 (NURR1) (AID 2282985); conditions: HepG2 Attagene TRANS reporter, mRNA readout
In short: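 Cells: HepG2, transiently transfected. Exposure: 24 h. Detection: fluorescence of labelled RT-PCR products separated by capillary electrophoresis; upward fit versus DMSO.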

[5] = target: Oxysterols receptor LXR-beta (Homo sapiens) (UniProt P55055); experiment: ATG_LXRb_TRANS: Attagene TRANS-FACTORIAL HepG2 Assay for human Liver X Receptor beta (LXRb) (AID 2282981); conditions: HepG2 Attagene TRANS GAL4-LXRb reporter, mRNA
In short: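 Cells: HepG2, transiently transfected with GAL4-UAS reporter units plus LXRb-Gal4 fusion. Treatment: 24 h. Detection: reporter mRNA by RT-PCR, 6-FAM labelling, HpaI digestion, capillary electrophoresis.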

[6] = ATG_M_06_TRANS: Attagene TRANS-FACTORIAL HepG2 Assay for M06 Transcription Factor (Internal Marker) (AID 2282983); conditions: HepG2 Attagene TRANS M06 internal marker reporter;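 also: reporter transcript level by RT-PCR then capillary electrophoresis fluorescence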
In short: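 HepG2 cells transiently transfected with multiplexed GAL4-UAS reporter transcription units; after 24 h compound exposure, reporter mRNA measured by RT-PCR, FAM-labelled primer extension, HpaI digestion and capillary electrophoresis. Gain-of-signal fitted versus DMSO baseline; background control readout.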

[7] = target: Hepatocyte nuclear factor 4-alpha (Homo sapiens) (UniProt P41235); experiment: ATG_HNF4a_TRANS: Attagene TRANS-FACTORIAL HepG2 Assay for human Hepatocyte Nuclear Factor 4 alpha (HNF4a) (AID 2282982); conditions: HepG2 HNF4a transactivation reporter, mRNA readout
In short: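 Transfected HepG2 reporter cells are dosed for 24 h; reporter RNA is reverse-transcribed, amplified, fluorescently labelled and HpaI-digested before CE sizing. Positive-direction fit against DMSO.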

[8] = ATG_M_32_TRANS: Attagene TRANS-FACTORIAL HepG2 Assay for M32 Transcription Factor (Internal Marker) (AID 2282984); conditions: HepG2 Attagene TRANS M32 internal marker reporter
In short: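 Using transiently transfected HepG2 cells exposed to test chemicals for 24 h, reporter transcripts are converted to labelled cDNA fragments and quantified by capillary electrophoresis. DMSO defines the activity baseline.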

Measured: AC50

Chain of Hepatocyte nuclear factor 4-alpha (Homo sapiens) (P41235 whole entry, looked up): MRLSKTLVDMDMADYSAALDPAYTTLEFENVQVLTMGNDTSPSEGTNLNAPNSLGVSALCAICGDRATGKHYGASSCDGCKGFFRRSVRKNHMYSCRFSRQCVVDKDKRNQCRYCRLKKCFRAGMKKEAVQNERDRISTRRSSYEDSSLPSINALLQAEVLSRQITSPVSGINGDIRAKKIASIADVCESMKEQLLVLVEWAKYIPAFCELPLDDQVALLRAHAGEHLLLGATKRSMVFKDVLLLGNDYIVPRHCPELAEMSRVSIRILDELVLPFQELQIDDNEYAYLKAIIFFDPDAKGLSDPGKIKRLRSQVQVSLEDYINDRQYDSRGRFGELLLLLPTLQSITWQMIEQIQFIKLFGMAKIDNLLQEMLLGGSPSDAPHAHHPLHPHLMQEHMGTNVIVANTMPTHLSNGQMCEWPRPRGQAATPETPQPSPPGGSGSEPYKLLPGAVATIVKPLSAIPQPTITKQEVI
Chain of Nuclear respiratory factor 1 (Homo sapiens) (Q16656 whole entry, looked up): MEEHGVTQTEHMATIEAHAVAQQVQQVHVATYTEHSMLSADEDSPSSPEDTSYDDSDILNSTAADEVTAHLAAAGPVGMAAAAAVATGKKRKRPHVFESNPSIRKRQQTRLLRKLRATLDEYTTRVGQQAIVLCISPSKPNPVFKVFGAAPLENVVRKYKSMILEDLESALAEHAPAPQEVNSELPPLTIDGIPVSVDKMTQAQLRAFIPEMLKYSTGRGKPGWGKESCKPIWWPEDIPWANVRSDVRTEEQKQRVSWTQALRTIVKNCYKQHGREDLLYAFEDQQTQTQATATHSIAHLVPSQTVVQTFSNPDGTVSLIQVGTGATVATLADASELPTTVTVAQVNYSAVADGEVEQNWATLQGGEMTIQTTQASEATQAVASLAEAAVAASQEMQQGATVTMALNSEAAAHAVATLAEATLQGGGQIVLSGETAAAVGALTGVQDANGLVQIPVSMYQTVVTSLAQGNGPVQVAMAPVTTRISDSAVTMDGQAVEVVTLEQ
Chain of Transcriptional activator Myb (Homo sapiens) (P10242 whole entry, looked up): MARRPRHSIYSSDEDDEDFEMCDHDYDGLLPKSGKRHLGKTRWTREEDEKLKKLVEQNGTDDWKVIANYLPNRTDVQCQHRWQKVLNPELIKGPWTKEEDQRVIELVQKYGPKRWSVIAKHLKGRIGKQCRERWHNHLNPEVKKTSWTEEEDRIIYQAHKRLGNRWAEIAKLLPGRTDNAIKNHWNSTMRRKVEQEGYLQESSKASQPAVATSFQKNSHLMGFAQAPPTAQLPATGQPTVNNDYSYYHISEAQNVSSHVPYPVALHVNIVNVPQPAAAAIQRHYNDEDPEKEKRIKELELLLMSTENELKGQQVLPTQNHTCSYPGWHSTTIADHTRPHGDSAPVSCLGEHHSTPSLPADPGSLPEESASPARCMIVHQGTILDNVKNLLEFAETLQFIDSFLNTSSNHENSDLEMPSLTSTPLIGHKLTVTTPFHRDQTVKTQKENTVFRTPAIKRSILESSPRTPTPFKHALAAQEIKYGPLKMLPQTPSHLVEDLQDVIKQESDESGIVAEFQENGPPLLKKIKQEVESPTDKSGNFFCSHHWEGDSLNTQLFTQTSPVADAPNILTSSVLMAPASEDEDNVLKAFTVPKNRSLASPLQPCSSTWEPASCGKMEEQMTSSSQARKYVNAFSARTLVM
Chain of Oxysterols receptor LXR-alpha (Homo sapiens) (Q13133 whole entry, looked up, the tested form may be a part): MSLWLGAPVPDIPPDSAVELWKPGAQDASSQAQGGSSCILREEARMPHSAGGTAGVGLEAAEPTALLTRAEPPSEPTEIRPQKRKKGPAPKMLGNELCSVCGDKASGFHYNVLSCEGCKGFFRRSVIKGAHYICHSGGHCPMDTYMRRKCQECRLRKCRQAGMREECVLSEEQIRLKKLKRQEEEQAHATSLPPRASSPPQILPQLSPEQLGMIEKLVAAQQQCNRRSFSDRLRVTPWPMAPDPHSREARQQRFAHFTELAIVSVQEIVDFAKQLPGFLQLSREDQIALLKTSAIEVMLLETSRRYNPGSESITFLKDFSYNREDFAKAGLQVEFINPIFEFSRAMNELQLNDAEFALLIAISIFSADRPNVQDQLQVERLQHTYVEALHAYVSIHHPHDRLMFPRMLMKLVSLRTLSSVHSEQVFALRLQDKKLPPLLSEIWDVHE
Chain of Nuclear receptor subfamily 4 group A member 2 (Homo sapiens) (P43354 whole entry, looked up): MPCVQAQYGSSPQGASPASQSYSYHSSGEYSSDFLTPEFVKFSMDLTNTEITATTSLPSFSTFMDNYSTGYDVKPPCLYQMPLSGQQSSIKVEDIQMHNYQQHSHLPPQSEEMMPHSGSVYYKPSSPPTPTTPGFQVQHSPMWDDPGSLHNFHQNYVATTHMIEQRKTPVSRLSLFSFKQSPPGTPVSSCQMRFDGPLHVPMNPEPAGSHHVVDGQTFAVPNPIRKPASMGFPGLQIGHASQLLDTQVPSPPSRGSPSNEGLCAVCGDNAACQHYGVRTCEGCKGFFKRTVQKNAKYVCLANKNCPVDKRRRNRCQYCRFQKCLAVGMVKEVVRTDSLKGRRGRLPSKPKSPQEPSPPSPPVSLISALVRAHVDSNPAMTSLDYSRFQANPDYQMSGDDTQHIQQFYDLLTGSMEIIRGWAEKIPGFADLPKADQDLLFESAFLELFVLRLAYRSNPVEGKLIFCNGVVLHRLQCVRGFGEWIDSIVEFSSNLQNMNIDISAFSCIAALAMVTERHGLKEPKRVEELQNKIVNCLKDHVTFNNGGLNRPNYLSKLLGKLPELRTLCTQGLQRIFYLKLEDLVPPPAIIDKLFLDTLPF
Chain of Oxysterols receptor LXR-beta (Homo sapiens) (P55055 whole entry, looked up, the tested form may be a part): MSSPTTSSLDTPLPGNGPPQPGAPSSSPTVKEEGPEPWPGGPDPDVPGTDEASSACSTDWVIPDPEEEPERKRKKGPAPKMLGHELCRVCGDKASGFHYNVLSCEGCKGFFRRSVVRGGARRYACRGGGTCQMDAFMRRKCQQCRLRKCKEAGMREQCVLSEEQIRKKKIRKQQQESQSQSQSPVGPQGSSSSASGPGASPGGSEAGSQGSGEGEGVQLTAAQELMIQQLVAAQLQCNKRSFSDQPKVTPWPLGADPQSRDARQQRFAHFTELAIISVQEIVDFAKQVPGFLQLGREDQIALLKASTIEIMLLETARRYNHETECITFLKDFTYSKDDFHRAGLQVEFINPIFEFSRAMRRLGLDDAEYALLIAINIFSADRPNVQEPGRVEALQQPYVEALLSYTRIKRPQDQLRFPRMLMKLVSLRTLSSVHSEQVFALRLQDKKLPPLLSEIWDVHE

CC/C=C\CCOC(=O)CCCCC
inactive: [1] | [2] | [3]

CCC(C)C=O (configuration not stated)
inactive: [1] | [4] | [3]

Cc1cc(O)c(Cl)c(C)c1Cl
inactive: [5] | [6] | [2] | [3]

O=C(O)c1cc2ccccc2nc1C(=O)O
not listed: [1] | [8]
inactive: all other assays above

CC(C)=CCC[C@H](C)CCO
not listed: [1] | [8]
inactive: all other assays above

Cc1ccc(C(C)(C)C)cc1
not listed: [1] | [7]
inactive: all other assays above

OC1CCCC1
not listed: [1] | [7]
inactive: all other assays above

O=CC1CC1
inactive: [1] | [8] | [2] | [3]

O=c1c2ccccc2nnn1CCl
not listed: [1] | [4]
inactive: all other assays above

COc1c2ccoc2cc2oc(=O)ccc12
inactive: [5] | [6] | [4] | [2] | [3]

[Cl][Bi]([Cl])([c]1ccccc1)([c]1ccccc1)[c]1ccccc1
not listed: [1] | [6]
inactive: all other assays above

Cc1ccc2oc(=O)ccc2c1
not listed: [1] | [6]
inactive: all other assays above

O=C(O)c1ccccc1Nc1cccc(C(F)(F)F)c1
inactive: [5] | [6] | [8] | [2]

O=C1CCCC(=O)O1
not listed: [1] | [4]
inactive: all other assays above

OCCN(CCO)c1ccccc1
inactive: [5] | [6] | [4] | [2] | [3]

COC(=O)c1c(C)cc(O)c(C)c1O
inactive: [5] | [6] | [8] | [2] | [3]

CC(C)(c1cc(Br)c(OCCO)c(Br)c1)c1cc(Br)c(OCCO)c(Br)c1
active: [4] 21.5 µM | [3] 46.7 µM
inactive: [5] | [7] | [8] | [2]

S=C(NC1CCCCC1)NC1CCCCC1
inactive: [1] | [8] | [4] | [3]

C=CC(=O)OCCOC(=O)C=C
not listed: [1] | [4]
inactive: all other assays above

CCN(CC#N)c1cccc(C)c1
not listed: [1] | [7]
inactive: all other assays above

O=C(OCC1CCC2OC2C1)C1CCC2OC2C1 (configuration not stated)
inactive: [5] | [6] | [4] | [2] | [3]

COC(=O)/C=C/C(C)=C\C=C\C(C)=C\C=C\C=C(C)\C=C\C=C(C)\C=C\C(=O)O
inactive: [5] | [6] | [4] | [2] | [3]

C=C(C)[C@H]1CC=C(C)CC1
inactive: [5] | [6] | [4] | [2] | [3]

O=S1(=O)OC(c2ccc(O)cc2)(c2ccc(O)cc2)c2ccccc21
inactive: [5] | [6] | [4] | [3]

CN(C)c1ccc(N=Nc2ccccc2C(=O)O)cc1
active: [2] 25.3 µM
inactive: [5] | [6] | [8] | [4]

O=S(=O)(O)CC(O)CCl (configuration not stated)
not listed: [1] | [4]
inactive: all other assays above

C[Si](C)(CCCN)O[Si](C)(C)CCCN
inactive: [5] | [6] | [2] | [3]

CCOCC(=O)O
inactive: [1] | [2] | [3]

CC(C)(C)C(=O)CCc1ccc(Cl)cc1
not listed: [1] | [7]
inactive: all other assays above

COc1ccc(NC(C)=O)cc1N
inactive: [5] | [6] | [4] | [2] | [3]

Cc1cccc(C(=O)O)c1
inactive: [5] | [6] | [8] | [2] | [3]

C[C@]12C=CC(=O)C=C1CC[C@@H]1[C@@H]2[C@@H](O)C[C@@]2(C)[C@H]1CC[C@]2(O)C(=O)CO
inactive: [5] | [6] | [4] | [2] | [3]

N#CCc1ccc(Cl)cc1Cl
inactive: [5] | [7] | [6] | [2] | [3]

N#[N+]c1ccc2c(S(=O)(=O)[O-])cccc2c1O
inactive: [5] | [7] | [4] | [2] | [3]

Cc1c(C)c([N+](=O)[O-])c(C(C)(C)C)c([N+](=O)[O-])c1C
active: [4] 9.67 µM
not listed: [1] | [7]
inactive: all other assays above

Cc1cc(C)c(C)c(C)c1
not listed: [1]
inactive: all other assays above

CCCCCCCC(C)=O
inactive: [5] | [7] | [6] | [8] | [3]

CCOc1ccc(N)c([N+](=O)[O-])c1
not listed: [1] | [8]
inactive: all other assays above

c1ccc(CNCc2ccccc2)cc1
inactive: [5] | [6] | [2] | [3]

O=CN1CCCCC1
inactive: [5] | [8] | [4] | [2]

C=CC(C)(C)C
inactive: [2] | [3]

NCCCN1CCN(CCCN)CC1
inactive: [8] | [2] | [3]

O=c1cc[nH]c(=S)[nH]1
inactive: [6] | [8] | [2]

CCCCCCC1(C)CCC(=O)O1 (configuration not stated)
inactive: [7] | [6] | [8] | [2] | [3]

O=C(C=Cc1ccccc1)OCc1ccccc1
inactive: [7] | [6] | [4] | [2] | [3]

O=S(=O)(O)c1ccc2cc(O)c(S(=O)(=O)O)cc2c1
inactive: [5] | [2] | [3]

O=C(O)c1cc(Cl)cc([N+](=O)[O-])c1Cl
inactive: [7] | [6] | [8] | [2] | [3]

CCCC(C)CCC(C)=O (configuration not stated)
inactive: [7] | [6] | [4] | [2]

FC(F)=C(F)OC(F)(F)C(F)(F)C(F)(F)F
inactive: [5] | [4] | [2] | [3]

CC(CC=O)CCCC(C)(C)O (configuration not stated)
not listed: [1] | [5]
inactive: all other assays above

c1c[nH]cn1
inactive: [7] | [2] | [3]

Nc1ncn([C@@H]2O[C@H](CO)[C@@H](O)[C@H]2O)c(=O)n1
inactive: [5] | [4] | [2] | [3]

[Cl][Nd]([Cl])[Cl]
inactive: [5] | [4] | [3]

CCCCOCCOC(=O)COc1nc(Cl)c(Cl)cc1Cl
inactive: [8] | [2] | [3]

CC(CC=O)c1ccccc1 (configuration not stated)
inactive: [6] | [4] | [3]

O=S(=O)(Oc1ccc(Cl)cc1Cl)c1ccccc1
active: [4] 35.4 µM
inactive: [6] | [3]

CCCCCCCCCCOC(C)=O
inactive: [7] | [6] | [4] | [2] | [3]

CCOC(=O)c1ccccc1C(=C1C=C(Br)C(=O)C(Br)=C1)c1cc(Br)c(O)c(Br)c1
inactive: [7] | [6] | [8] | [3]

CCCCCCCCCCCCCOP(=O)(O)O
inactive: [5] | [2] | [3]

CC(C)=CC1CC(C)CCO1 (configuration not stated)
inactive: [7] | [6] | [2] | [3]

Cc1cccc(N)n1
inactive: [6] | [2] | [3]

O=C(O)Cc1c(Cl)ccc(Cl)c1Cl
inactive: [7] | [8] | [2]

CCOC(=O)[C@H](C)O
inactive: [6] | [4] | [2] | [3]

CCO[Si](C)(OCC)OCC
inactive: [6] | [2] | [3]

ON(Cc1ccccc1)Cc1ccccc1
inactive: [5] | [3]

CC(C)CCCC(C)CC=O (configuration not stated)
not listed: [1] | [5]
inactive: all other assays above

CC(=O)Oc1ccc(C)cc1
inactive: [4] | [2] | [3]

Cc1cc(=O)n(-c2ccccc2)n1C
inactive: [6] | [4] | [2]

O=C(c1ccccc1)C1CCC1
inactive: [6] | [2] | [3]

OC1OCCOC1O (configuration not stated)
inactive: [6] | [8] | [2] | [3]

CCCC(=O)OCc1ccccc1
inactive: [7] | [2]

Clc1nc2ccccc2s1
inactive: [7] | [6] | [4] | [2]

CCCCCCOc1cc(C)c(O)c(C)c1C
inactive: [7] | [6] | [4] | [2] | [3]

NC(=O)OCC(COC(N)=O)c1ccccc1
inactive: [7] | [6] | [4] | [2] | [3]

Cc1cc(C)c(C)cc1C
inactive: [8] | [2]

Cn1c([N+](=O)[O-])cnc1COC(N)=O
inactive: [5] | [4] | [3]

Cc1cccc(OCCOc2cccc(C)c2)c1
inactive: [5] | [8] | [2] | [3]

CCCCC/C=C\C/C=C\CCCCCCCC(=O)OC
active: [2] 162 µM | [3] 171 µM
inactive: [7] | [6] | [8] | [4]

CCC(C)(C)C1CCCCC1OC(C)=O (configuration not stated)
inactive: [6] | [8] | [4] | [2] | [3]

C=CC(=O)OCCC(=O)O
inactive: [7] | [6] | [2] | [3]
